Test results from the supplement of paper PMC11624193, “Coupling cellular drug-target engagement to downstream pharmacology with CeTEAM” (Nature Communications, 2024).
Values joined by “and” are separate entries in the source; they are usually repeats but may differ in a detail not shown here. Equal values may be shown once. Where a name gives a salt, the structure may show the parent alone. A number with no mark means an inactive call.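 The calls were made as follows: active = log2 fold change beyond 2 SD from the library mean after excluding viability outliers; inactive = within 2 SD.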

molecular target: PARP1 L713F-nLuc biosensor (HCT116) (UniProt P09874); experiment: PARP1 L713F-nLuc/akaLuc ratio relative to DMSO control (biosensor stabilization) (fold change); higher = more PARP1 biosensor stabilization (target engagement / stabilizer), active = hit call of the paper; settings: stock concentration (mM; final µM = stock mM x 1): 10; 24 h
Sequence (P09874 whole entry L713F, looked up): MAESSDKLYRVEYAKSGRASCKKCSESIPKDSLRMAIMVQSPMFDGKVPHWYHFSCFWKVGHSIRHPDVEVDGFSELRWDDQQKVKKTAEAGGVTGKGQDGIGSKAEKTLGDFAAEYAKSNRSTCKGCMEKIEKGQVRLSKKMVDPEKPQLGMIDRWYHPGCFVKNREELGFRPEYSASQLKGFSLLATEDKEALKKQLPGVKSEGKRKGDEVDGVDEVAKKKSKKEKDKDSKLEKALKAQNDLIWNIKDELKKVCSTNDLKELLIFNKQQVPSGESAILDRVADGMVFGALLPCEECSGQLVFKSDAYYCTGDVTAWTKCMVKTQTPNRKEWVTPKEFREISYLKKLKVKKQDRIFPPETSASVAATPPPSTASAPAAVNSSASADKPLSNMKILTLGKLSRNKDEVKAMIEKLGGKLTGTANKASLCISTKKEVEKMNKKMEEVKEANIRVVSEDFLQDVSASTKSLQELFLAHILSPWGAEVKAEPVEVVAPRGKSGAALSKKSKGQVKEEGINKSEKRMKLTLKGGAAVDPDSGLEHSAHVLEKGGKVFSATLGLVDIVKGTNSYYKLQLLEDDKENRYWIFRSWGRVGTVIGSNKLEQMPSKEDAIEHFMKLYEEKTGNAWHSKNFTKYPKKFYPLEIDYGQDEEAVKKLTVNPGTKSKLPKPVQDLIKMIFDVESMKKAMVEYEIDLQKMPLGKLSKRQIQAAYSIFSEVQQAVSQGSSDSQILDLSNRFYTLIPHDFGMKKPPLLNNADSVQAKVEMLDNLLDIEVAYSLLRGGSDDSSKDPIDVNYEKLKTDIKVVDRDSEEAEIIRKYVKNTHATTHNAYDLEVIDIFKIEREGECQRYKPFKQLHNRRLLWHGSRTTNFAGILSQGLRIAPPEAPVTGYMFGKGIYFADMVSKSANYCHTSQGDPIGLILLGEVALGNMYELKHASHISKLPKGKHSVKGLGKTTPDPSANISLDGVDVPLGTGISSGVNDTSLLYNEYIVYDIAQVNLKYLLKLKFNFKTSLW

SMILES | PARP1 L713F-nLuc/akaLuc ratio
COc1ccc(C2(CNC(=O)c3ccc(NC(=O)c4ccco4)cc3)CCOCC2)cc1 | 1.23
O=C(NCC1(c2nc(-c3ccccc3)cs2)CCOCC1)c1cccc(-c2noc(C(F)(F)F)n2)c1 | 0.465
CCCS(=O)(=O)Nc1ccc(F)c(C(=O)c2c[nH]c3ncc(-c4ccc(Cl)cc4)cc23)c1F [Vemurafenib (PLX4032, RG7204)] | 0.608
C/C=C(/C)C(=O)O[C@H]1Cc2cc3ccc(=O)oc3cc2OC1(C)C [Decursinol angelate] | 0.885
O=C(NC[C@H](O)CN1CCc2ccccc2C1)c1cc(NC2COC2)ncn1 | 0.532 and 0.854
O=C1C(Cl)=C(NCCN2CCOCC2)C(=O)c2ncccc21 | 0.636
O=C(O)c1ccc(Nc2ncc3c(n2)-c2ccc(Cl)cc2C(c2c(F)cccc2F)=NC3)cc1 | 1.87
O=C(/C=C/c1ccc(O)c(O)c1)O[C@@H]1C[C@](O)(C(=O)O)C[C@@H](O)[C@H]1O [Chlorogenic acid] | 1.16
O=C(O)c1ccc2c(c1)nc(NC(=O)c1ccccc1)n2CCCc1ccccc1 | 1.26
C[C@H](NC(=O)/C(C#N)=C/c1cccc(Br)n1)c1ccccc1 | 0.804
Cn1nnc2c(C(N)=O)ncn2c1=O [Temozolomide] | 0.833
O=C(NCc1ccncc1)C12CC3CC(C1)CC(c1ccc(Cl)cc1)(C3)C2 | 0.757
CC(C(=O)Nc1cccc(/N=C/c2c(O)ccc3ccccc23)c1)c1ccccc1 (centres undefined) [Salermide] | 0.605
CC(=O)Nc1ccc(NC(=S)NC(=O)c2ccc(C(C)(C)C)cc2)cc1 [Tenovin-1] | 0.509
CC1(C)CN(C(=O)c2ccc(-c3cccc4nc(NC(=O)C5CC5)nn34)cc2)C1 [Solcitinib] | 0.98
NC(=O)c1cccnc1 [Nicotinamide] | 0.942
Cc1nc2cccc(N)c2c(=O)n1C1CCC(=O)NC1=O (centres undefined) [Avadomide(CC-122)] | 0.983
Cc1cc(C)c(CN2CCc3c(Cl)cc(-c4c(C)noc4C)c(Cl)c3C2=O)c(=O)[nH]1 | 0.881
Cc1c(CN2CCC(Nc3ncnc4sc(CC(F)(F)F)cc34)CC2)ccc2c1cc(C#N)n2Cc1cn[nH]c1 | 0.806
O=c1[nH]nc2c3c(cccc13)N=C(CN1Cc3ccccc3C1)N2 | 8.18 (active)

SMILES | PARP1 L713F-nLuc/akaLuc ratio
Cc1cc(C)c(CNC(=O)c2cc(-c3ccc(N4CCN(C)CC4)nc3)cc3c2c(C)cn3C(C)C)c(=O)[nH]1 | 1.47
Clc1ccc(Nc2nnc(Cc3ccncc3)c3ccccc23)cc1 [Vatalanib (PTK787) 2HCl] | 0.831
Cc1cc(CN2CCN(c3c(Br)cnc4nc(-c5ccc(N6CCN(C)CC6)cc5)[nH]c34)CC2)no1 | 1.37
CN1CCN(CCOc2cc(OC3CCOCC3)c3c(Nc4c(Cl)ccc5c4OCO5)ncnc3c2)CC1 [Saracatinib (AZD0530)] | 0.92
COC(=O)c1cc(CN2CCN(C(=N)N)CC2)cc(C(=O)N2CCN(C(=O)c3ccc(C(=N)N)cc3)CC2)c1 [CBB1007 (trihydrochloride)] | 0.723
CN(C)CCCCC(=O)Nc1ccc(NC(=S)NC(=O)c2ccc(C(C)(C)C)cc2)cc1 [Tenovin-6 (Hydrochloride)] | 0.665
C=C(C)[C@@H]1CCC(C)=C[C@H]1C1=C(O)C(=O)C(CCCCC)=C(NCc2ccccc2)C1=O | 1.39
NC(=O)c1cc(F)cc2c1C(=O)N(C1CCN(C3CCC(F)(F)CC3)CC1)C2 | 6 (active)
O=C(O)c1ccc(O)c2ncccc12 | 0.734
Cc1cnc(NC(=O)Nc2cc(Br)c(C)cc2OC[C@@H]2CNCCO2)cn1 | 0.787
O=S(=O)(c1cccc2cnccc12)N1CCNCC1 | 0.882
CCCOc1ccn2c(C(C)=O)cc(-c3cccc(OC)c3)c2c1 | 1.56
NC(=O)C1CCN(CC(=O)Nc2ccc(Br)cc2)CC1 | 0.965
FC(F)(F)c1ccc(CNc2ccc(Cc3c[nH]c4ncc(Cl)cc34)cn2)cn1 [Pexidartinib (PLX3397)] | 0.69
Cc1cc(Nc2cc(N3CCN(C)CC3)nc(/C=C/c3ccccc3)n2)n[nH]1 | 1.27
N#Cc1c(Oc2ccc(F)c(NC(=O)Cc3cccc(C(F)(F)F)c3)c2)ccc2nc(NC(=O)C3CC3)sc12 | 0.538
Cc1cc(Nc2cc3ncccc3c(N[C@@H]3C[C@H]4CC[C@@H](C3)N4CCC#N)n2)n[nH]1 [Izencitinib] | 0.804
C[C@@H]1C[C@H]2[C@@H]3CCC4=CC(=O)C=C[C@]4(C)[C@@]3(F)[C@@H](O)C[C@]2(C)[C@@]1(O)C(=O)CO [Dexamethasone (DHAP)] | 1.03
NCCNS(=O)(=O)c1cccc2c(Cl)cccc12 [A-3 (hydrochloride)] | 0.846
